Laboratory results published in PubChem BioAssay.
Values without a mark were called inactive. Active and inactive are the calls of the source.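 How the source made its calls, unless noted: active means growth inhibition above 50% at the single 2 µM test dose, taken to imply half-maximal potency below 2 µM; inactive means the rest.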

system: not listed separately; experiment: antimalarial activity against Dd2 strain (AID 2302);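 further: 0% = DMSO untreated growth and 100% = chloroquine plus artemisinin killed control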; settings: P. falciparum Dd2 in RBCs, LDH growth readout, 72 h; at 2 µM; active compounds read high

SMILES	growth inhibition
CCOC(=O)N1CCN(CCCCCNc2cc(C)nc(/N=C(\N)Nc3ccc(Cl)cc3)n2)CC1	0%
COc1cc(CCNC(=O)Cc2ccc3ccccc3c2)ccc1OCc1ccccc1	61% (active)
CCN(Cc1cccc2ccccc12)c1ccc2nc(N)nc(N)c2c1	100% (active)
CCn1c(O)c(N=NC(=S)N2CCCC2)c2ccccc21	9%
CCCCC#Cc1cnc2nc(N)[nH]c(=O)c2n1	2%
NC(=NCC1CC1c1ccccc1)c1cccc(C(N)=NCC2CC2c2ccccc2)n1 (stereo not drawn)	-2%
COc1ccc(Cc2c(Cl)nc3nc(N)nc(N)c3c2C)cc1	3%
CCCCc1cc(Cc2cnc(N)nc2N)cc(OC)c1OC	-1%
COc1cccc2c(O)c(CNC3CCCCC3)ccc12	98% (active)
Cc1nc(N)nc(N)c1-c1cc(Cl)c(Cl)c(Cl)c1	0%
Cc1[nH]c(C)c(-c2ccc(-c3ccc(F)cc3)cc2)c(=O)c1Cl	96% (active)
CC(C)Cn1cc2c(ccc3nc(N)nc(N)c32)n1	2%
CCN(CC)CCNc1cc(C)nc(/N=C(\N)Nc2ccc(Cl)cc2)n1	0%
CCNC(=NCc1ccccc1)NCCCCCCNC(=NCc1ccccc1)NCC	95% (active)
Cc1[nH]c(C)c(-c2ccc(Oc3ccc(Cl)c(Cl)c3)cc2)c(=O)c1Br	96% (active)
Cc1ccc2ccncc2c1N	4%
CCCc1cc(Cc2cnc(N)nc2N)c2cccnc2c1OC	3%
Cn1c(=N)cc(-c2cccc(I)c2)c2c(=O)[nH]c(N)nc21	75% (active)
CN(C)S(=O)(=O)n1ccc2c3c(N)nc(N)nc3ccc21	-3%
Cc1[nH]c(C)c(-c2ccc(Oc3cc(Cl)cc(Cl)c3)cc2)c(=O)c1Br	97% (active)

SMILES	growth inhibition
CCCCNCc1ccc(OCc2cccc(COc3ccc(CNCCCC)cc3I)c2)c(I)c1	13%
CCCCOc1c(CCNCCCCNCCc2cc(OC)c3ccccc3c2OCCCC)cc(OC)c2ccccc12	47%
c1ccc2c(NCCOCCNc3c4ccccc4nc4ccccc34)c3ccccc3nc2c1	-1%
Cc1[nH]c(C)c(-c2ccc(Oc3cccc(OC(F)(F)F)c3)cc2)c(=O)c1Cl	97% (active)
Oc1ccc2c(CNC3CCCCC3)c(O)ccc2c1CNC1CCCCC1	101% (active)
CC(C)Cn1ccc2c3c(N)nc(N)nc3ccc21	96% (active)
COc1cc(Cc2cnc(N)nc2N)cc(OCCCCNS(=O)(=O)C(F)(F)F)c1OC	-5%
CC(=O)Oc1c(Cl)c(C)nc(C)c1-c1ccc(Oc2ccc(Cl)cc2)cc1	96% (active)
Oc1c(CNC2CCCCC2)cc(Cl)c2ccccc12	101% (active)
COc1ccc(-c2cnc(N)nc2N)cc1Cl	1%
Cc1c(Cc2ccc(C(C)C)cc2)cnc2nc(N)nc(N)c12	-3%
Cc1nc(N)nc(N)c1-c1ccc(Br)c(Br)c1	1%
COc1cc(Cc2cnc(N)nc2N)cc(OCCCC(=O)O)c1OC	-3%
Cc1[nH]c(C)c(-c2ccc(Oc3ccc(S(C)=O)cc3)cc2)c(=O)c1Br (stereo not drawn)	64% (active)
CN1CCN(c2ccc3nc(-c4ccc5nc(-c6ccc([N+](=O)[O-])c(N)c6)[nH]c5c4)[nH]c3c2)CC1	101% (active)
CCCc1cc2c3c(N)nc(N)nc3ccc2n1CC	6%
COc1ccc(OC)c(Cc2c(C)nc3nc(N)nc(N)c3c2C)c1	0%
CCC(C(C)C)n1ccc2c3c(N)nc(N)nc3ccc21 (stereo not drawn)	95% (active)
C=CCn1ccc2c3c(N)nc(N)nc3ccc21	91% (active)

biological target: L-lactate dehydrogenase (Plasmodium falciparum (isolate CDC / Honduras)) (UniProt Q27743); experiment: PfLDH activity inhibition – cell lysate, 3D7 strain, counter-screen for P. falciparum growth inhibition project (AID 2304; call rule not given here;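 further: 0% = vehicle and 100% = reference inhibitor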); settings: P. falciparum 3D7 crude extract, LDH APAD/NBT absorbance; at 2 µM; active compounds read high
Sequence (Q27743 whole entry, looked up): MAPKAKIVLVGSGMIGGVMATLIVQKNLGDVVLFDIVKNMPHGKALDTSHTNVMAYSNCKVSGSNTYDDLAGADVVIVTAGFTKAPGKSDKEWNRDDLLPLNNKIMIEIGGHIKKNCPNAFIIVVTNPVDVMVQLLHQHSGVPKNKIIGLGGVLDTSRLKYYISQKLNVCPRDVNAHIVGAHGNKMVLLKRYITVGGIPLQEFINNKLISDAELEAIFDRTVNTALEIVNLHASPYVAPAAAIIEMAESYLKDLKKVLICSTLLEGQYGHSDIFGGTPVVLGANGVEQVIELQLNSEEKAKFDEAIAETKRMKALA

SMILES	inhibition [%]
CCOC(=O)N1CCN(CCCCCNc2cc(C)nc(/N=C(\N)Nc3ccc(Cl)cc3)n2)CC1	-1
COc1cc(CCNC(=O)Cc2ccc3ccccc3c2)ccc1OCc1ccccc1	2
CCN(Cc1cccc2ccccc12)c1ccc2nc(N)nc(N)c2c1	3
CCn1c(O)c(N=NC(=S)N2CCCC2)c2ccccc21	4
CCCCC#Cc1cnc2nc(N)[nH]c(=O)c2n1	0
NC(=NCC1CC1c1ccccc1)c1cccc(C(N)=NCC2CC2c2ccccc2)n1 (stereo not drawn)	0
COc1ccc(Cc2c(Cl)nc3nc(N)nc(N)c3c2C)cc1	6
CCCCc1cc(Cc2cnc(N)nc2N)cc(OC)c1OC	3
COc1cccc2c(O)c(CNC3CCCCC3)ccc12	3
Cc1nc(N)nc(N)c1-c1cc(Cl)c(Cl)c(Cl)c1	2
Cc1[nH]c(C)c(-c2ccc(-c3ccc(F)cc3)cc2)c(=O)c1Cl	-2
CC(C)Cn1cc2c(ccc3nc(N)nc(N)c32)n1	-2
CCN(CC)CCNc1cc(C)nc(/N=C(\N)Nc2ccc(Cl)cc2)n1	3
CCNC(=NCc1ccccc1)NCCCCCCNC(=NCc1ccccc1)NCC	-5
Cc1[nH]c(C)c(-c2ccc(Oc3ccc(Cl)c(Cl)c3)cc2)c(=O)c1Br	-1
Cc1ccc2ccncc2c1N	-6
CCCc1cc(Cc2cnc(N)nc2N)c2cccnc2c1OC	2
Cn1c(=N)cc(-c2cccc(I)c2)c2c(=O)[nH]c(N)nc21	6
CN(C)S(=O)(=O)n1ccc2c3c(N)nc(N)nc3ccc21	-4
Cc1[nH]c(C)c(-c2ccc(Oc3cc(Cl)cc(Cl)c3)cc2)c(=O)c1Br	-6

SMILES	inhibition [%]
CCCCNCc1ccc(OCc2cccc(COc3ccc(CNCCCC)cc3I)c2)c(I)c1	6
CCCCOc1c(CCNCCCCNCCc2cc(OC)c3ccccc3c2OCCCC)cc(OC)c2ccccc12	7
c1ccc2c(NCCOCCNc3c4ccccc4nc4ccccc34)c3ccccc3nc2c1	5
Cc1[nH]c(C)c(-c2ccc(Oc3cccc(OC(F)(F)F)c3)cc2)c(=O)c1Cl	-1
Oc1ccc2c(CNC3CCCCC3)c(O)ccc2c1CNC1CCCCC1	-4
CC(C)Cn1ccc2c3c(N)nc(N)nc3ccc21	1
COc1cc(Cc2cnc(N)nc2N)cc(OCCCCNS(=O)(=O)C(F)(F)F)c1OC	7
CC(=O)Oc1c(Cl)c(C)nc(C)c1-c1ccc(Oc2ccc(Cl)cc2)cc1	0
Oc1c(CNC2CCCCC2)cc(Cl)c2ccccc12	0
COc1ccc(-c2cnc(N)nc2N)cc1Cl	4
Cc1c(Cc2ccc(C(C)C)cc2)cnc2nc(N)nc(N)c12	6
Cc1nc(N)nc(N)c1-c1ccc(Br)c(Br)c1	-2
COc1cc(Cc2cnc(N)nc2N)cc(OCCCC(=O)O)c1OC	3
Cc1[nH]c(C)c(-c2ccc(Oc3ccc(S(C)=O)cc3)cc2)c(=O)c1Br (stereo not drawn)	0
CN1CCN(c2ccc3nc(-c4ccc5nc(-c6ccc([N+](=O)[O-])c(N)c6)[nH]c5c4)[nH]c3c2)CC1	-7
CCCc1cc2c3c(N)nc(N)nc3ccc2n1CC	-1
COc1ccc(OC)c(Cc2c(C)nc3nc(N)nc(N)c3c2C)c1	-2
CCC(C(C)C)n1ccc2c3c(N)nc(N)nc3ccc21 (stereo not drawn)	3
C=CCn1ccc2c3c(N)nc(N)nc3ccc21	-7
